# Experimental data taken from PubChem BioAssay (NCI).
# The panel holds about 83,000 compounds, 20% with a hit somewhere; the sample as a whole holds those more often.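 Step 1: grow cells in 96-well plates. Step 2: add test compound at a single concentration. Step 3: incubate 48 h. Step 4: record percent growth.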 Active and inactive are the calls of the source. The calls were made as follows: active = growth percent below 10; inactive = the rest.
# Test system: SR leukemia
# Test: NCI-60 one-dose screen, 48 h (100 = growth as untreated, 0 = no growth, -100 = all killed)
# Details: 10 µM
row,SMILES,growth
1,CC(=O)OC(OC(C)=O)C1CCCO1 (stereo unspecified),135% (inactive)
2,O=C(O)c1ccnc(Br)c1,109% (inactive)
3,c1ccc2c(N3CCCCC3)ncnc2c1,105% (inactive)
4,COc1ccccc1N=Nc1c(O)ccc2cc(S(=O)(=O)O)ccc12,91.7% (inactive)
5,N#Cc1c(N)sc(=S)c2c1CCCC2,93.6% (inactive)
6,O=C(CCl)N1CCN(C/C=C/c2ccccc2)CC1,23.1% (inactive)
7,C#CCSc1nnnn1-c1ccc(Br)c(C)c1,74.4% (inactive)
8,C=CC[N+](C)(C)C,90.8% (inactive)
9,Nc1ccc(N)c([N+](=O)[O-])c1,115% (inactive)
10,O=C(Nc1cc(-c2ccccc2)[nH]n1)c1ccc(Cl)cc1,47.7% (inactive)
11,CC(C)C(C#N)(C(C)C)C(C)C,89.8% (inactive)
12,CCOC(=O)C(CCC(C)C)C(=O)OCC,79.7% (inactive)
13,C=CCNC(=O)c1ccc(OC)cc1,110% (inactive)
14,S=c1[nH]ccn1-c1ccccc1Cl,101% (inactive)
15,NC(=S)N/N=C/c1ccc(N)cc1,98.6% (inactive)
16,CCCCC(O)c1ccccc1 (stereo unspecified),98% (inactive)
17,CCOc1ccc(Br)cc1/C=N\N=C\c1cc(Br)ccc1OCC,92.4% (inactive)
18,O=C1Cc2ccccc2C(=O)O1,79.3% (inactive)
19,CC(C)CCOC(=O)c1ccccc1,107% (inactive)

row,SMILES,growth
1,COC(=O)c1ccc(C(C)C)cc1,103% (inactive)
2,COc1cccc(/C=N/NC(=S)NC2CC3CCC2C3)c1O (stereo unspecified),3.68% (active)
3,CCOC(=O)C1OC1c1ccccc1 (stereo unspecified),98.7% (inactive)
4,C/C(=C\c1cc(Cl)ccc1OCC(=O)O)[N+](=O)[O-],113% (inactive)
5,CCN=c1cc2sc3cc(NCC)c(C)cc3nc-2cc1C,13.4% (inactive)
6,Clc1ccc(-c2nnc(-c3cccc4ccccc34)o2)cc1,85.5% (inactive)
7,COc1cc(OC)c2ccc(=O)oc2c1,125% (inactive)
8,COc1ccc(Oc2c(I)cc(CC(NC(C)=O)C(=O)O)cc2I)cc1 (stereo unspecified),83.1% (inactive)
9,Cc1cc2ccccc2c(O)c1C#N,108% (inactive)
10,CN(C)/N=C/c1ccccc1O,97.9% (inactive)
11,Cc1cc(C(C)(C)C)cc(C)c1Br,84.9% (inactive)
12,COc1cc(C2c3cc4c(cc3C3OC(=O)C2C3CO)OCO4)cc(OC)c1OC (stereo unspecified),4.01% (active)
13,CCCC1(c2ccccc2)NC(=O)NC1=O (stereo unspecified),126% (inactive)
14,CN(C)c1ccc(S(=O)(=O)O)cc1,92.9% (inactive)
15,Clc1ccc(-c2n[nH]c3c2Cc2ccccc2-3)cc1Cl,112% (inactive)
16,S=C1CCCCCN1,102% (inactive)
17,CCCOC(=O)C(O)c1ccccc1 (stereo unspecified),107% (inactive)
18,O=S(=O)(O)c1ccc(O)c2ccccc12,84.6% (inactive)
19,N/N=C(/Cc1ccccc1)NNC(N)=S,99.2% (inactive)

# Test system: RPMI-8226 leukemia
# Test: as above
# Details: 10 µM
row,SMILES,growth
1,CC(=O)OC(OC(C)=O)C1CCCO1 (stereo unspecified),114% (inactive)
2,O=C(O)c1ccnc(Br)c1,115% (inactive)
3,c1ccc2c(N3CCCCC3)ncnc2c1,66.9% (inactive)
4,COc1ccccc1N=Nc1c(O)ccc2cc(S(=O)(=O)O)ccc12,99.6% (inactive)
5,N#Cc1c(N)sc(=S)c2c1CCCC2,95.1% (inactive)
6,O=C(CCl)N1CCN(C/C=C/c2ccccc2)CC1,90.5% (inactive)
7,C#CCSc1nnnn1-c1ccc(Br)c(C)c1,62.1% (inactive)
8,C=CC[N+](C)(C)C,101% (inactive)
9,Nc1ccc(N)c([N+](=O)[O-])c1,98.8% (inactive)
10,O=C(Nc1cc(-c2ccccc2)[nH]n1)c1ccc(Cl)cc1,36.6% (inactive)
11,CC(C)C(C#N)(C(C)C)C(C)C,96.5% (inactive)
12,CCOC(=O)C(CCC(C)C)C(=O)OCC,98.8% (inactive)
13,C=CCNC(=O)c1ccc(OC)cc1,92.4% (inactive)
14,S=c1[nH]ccn1-c1ccccc1Cl,95.6% (inactive)
15,NC(=S)N/N=C/c1ccc(N)cc1,98.8% (inactive)
16,CCCCC(O)c1ccccc1 (stereo unspecified),108% (inactive)
17,CCOc1ccc(Br)cc1/C=N\N=C\c1cc(Br)ccc1OCC,95.5% (inactive)
18,O=C1Cc2ccccc2C(=O)O1,93.4% (inactive)
19,CC(C)CCOC(=O)c1ccccc1,118% (inactive)

row,SMILES,growth
1,COC(=O)c1ccc(C(C)C)cc1,99.9% (inactive)
2,COc1cccc(/C=N/NC(=S)NC2CC3CCC2C3)c1O (stereo unspecified),46.8% (inactive)
3,CCOC(=O)C1OC1c1ccccc1 (stereo unspecified),113% (inactive)
4,C/C(=C\c1cc(Cl)ccc1OCC(=O)O)[N+](=O)[O-],81.5% (inactive)
5,CCN=c1cc2sc3cc(NCC)c(C)cc3nc-2cc1C,2.43% (active)
6,Clc1ccc(-c2nnc(-c3cccc4ccccc34)o2)cc1,101% (inactive)
7,COc1cc(OC)c2ccc(=O)oc2c1,116% (inactive)
8,COc1ccc(Oc2c(I)cc(CC(NC(C)=O)C(=O)O)cc2I)cc1 (stereo unspecified),74.3% (inactive)
9,Cc1cc2ccccc2c(O)c1C#N,97.4% (inactive)
10,CN(C)/N=C/c1ccccc1O,113% (inactive)
11,Cc1cc(C(C)(C)C)cc(C)c1Br,95.1% (inactive)
12,COc1cc(C2c3cc4c(cc3C3OC(=O)C2C3CO)OCO4)cc(OC)c1OC (stereo unspecified),18.3% (inactive)
13,CCCC1(c2ccccc2)NC(=O)NC1=O (stereo unspecified),101% (inactive)
14,CN(C)c1ccc(S(=O)(=O)O)cc1,95.6% (inactive)
15,Clc1ccc(-c2n[nH]c3c2Cc2ccccc2-3)cc1Cl,57.9% (inactive)
16,S=C1CCCCCN1,98.3% (inactive)
17,CCCOC(=O)C(O)c1ccccc1 (stereo unspecified),118% (inactive)
18,O=S(=O)(O)c1ccc(O)c2ccccc12,94.5% (inactive)
19,N/N=C(/Cc1ccccc1)NNC(N)=S,100% (inactive)
